Screens (PubChem)
Rows were chosen to be rich in hits. Some 0.41% of all compounds tested hit in one or more screens of this group.
YopH inh: inhibitors of Yersinia enterocolitica YopH tyrosine phosphatase; fluorescence Ex485/Em525; inhibition, % (test concentration not listed); 140,000 tested, 0.16% active; in the data active means inhibition above about 50%
RmlCD inh mix: mixture blocks RmlC and RmlD coupled enzyme activity; RmlC/RmlD coupled enzyme inhibition, 384-well mixture HTS; inhibition, % at 5.5 µM; 110,000 tested, 0.39% active; AID 1532; in the data active means inhibition above about 30%, passing the limit was not always enough
* marks the source's active call; other numbers are inactive results; / = no result given; + = active, no number.

SMILES | YopH inh | RmlCD inh mix
CCNC(=S)N/N=C/c1sc(N2CCCCC2)nc1-c1cccs1 | -21 | /
CC(=O)C(C(C)=O)C1(O)C(=O)c2ccccc2C1=O | 98* | /
COc1ccc(C2=Nc3cccc4cccc(c34)N2)cc1 | -21 | /
COCCNc1cc(C)c(C#N)c2nc3ccccc3n12 | -26 | 36*
CC1=C/C(=N\NC(=O)c2ccccc2)CC1 | -27 | /
CCOC(=O)C(NC(=O)Nc1ccccc1)(OCC)C(F)(F)F (centres undefined) | 53* | 3
CC1CC(NC(=O)N(C)C)N(C)C(=O)N1 (centres undefined) | -21 | /
O=C1C(O)=C(O)C(=O)c2ccccc21 | / | 6
CCO[C@H]1OC(C(=O)NCc2ccccc2)=C[C@@H](C(C)(C)C)[C@@H]1CCCO | / | 2
Cc1c(Cl)c(=O)oc2cc(OC(C)C)ccc12 | -15 | /
COc1ccccc1Oc1c(C)oc2c(CN3CCN(CCO)CC3)c(O)ccc2c1=O | 1 | /
COc1ccc2cc3cc(C(=O)Nc4ccccc4N4CCN(C)CC4)oc3nc2c1 | -24 | -6
CCOc1ccc(/C(O)=C/C(=O)C(=O)Nc2ccc(S(=O)(=O)NC(C)=O)cc2)cc1 | -4 | /
COc1ccc(F)cc1CN1CCN(c2cc(C)nc3c4c(C)cc(C)nc4nn23)CC1 | -39 | 50*
CSc1nsc(SCC(=O)Nc2nc3ccc(C)cc3s2)n1 | -8 | /
COc1ccc(NC2=C(NCCO)C(=O)c3ccccc3C2=O)cc1 | 78* | /
O=C(c1ccc(F)cc1)[C@@H]1[C@@H](C(=O)c2ccccc2)[C@@]2(C(=O)Nc3ccccc32)[C@H]2c3ccccc3C=CN12 | 83* | /
COC(=O)CSc1nnc(CNC(=O)c2cccc(C)c2)n1-c1ccccc1OC | 76* | /
Cc1c(C(=O)Nc2ccccc2)sc2nc[nH]c(=O)c12 | -43 | /
COc1ccc(C)cc1NC(=O)C(Sc1nnc(-c2ccncc2)n1-c1ccc(Cl)cc1)c1ccccc1 (centres undefined) | 9 | /
CC1(C)COC(/C=C/c2ccc([N+](=O)[O-])cc2)=N1 | 52* | /
CCOC(=O)C(CC)/C(C)=N/NC(=O)c1ccc([N+](=O)[O-])cc1 (centres undefined) | -40 | -7
Cn1nc(-c2ccc(Cl)cc2)nc2c(=O)n(C)c(=O)nc1-2 | 101* | -86
Cc1ccc(C(c2sc3nc(C)nn3c2O)N2CCOCC2)cc1 (centres undefined) | 64* | 5
COCCCn1cnc2c(c1=O)c1nc3ccccc3nc1n2-c1ccccc1 | -49 | 12
SMILES | YopH inh | RmlCD inh mix
CCOC(=O)c1nn(-c2ccccc2)c2nc(-c3ccc(OC)cc3)c(C#N)c(=O)n12 | -23 | /
CCC(=O)Oc1ccc2c(C)c(Cl)c(=O)oc2c1 | -32 | +
COCCOC(=O)c1c(N)n(Cc2ccccc2)c2nc3ccccc3nc12 | 5 | 54
CCOC(=O)CSc1nc2ccccc2n1CC(=O)N(C(C)C)C(C)C | -19 | 3
CC1OC23CCCCC2C(C#N)(C(=N)O3)C1(C#N)C#N (centres undefined) | -37 | 2
COc1ccc(S(=O)(=O)N(C(C)=O)c2ccc(OC(C)=O)c3ccccc23)cc1[N+](=O)[O-] | -20 | /
CCOC(=O)C[C@H]1c2ccccc2S(=O)(=O)N1C1CC1 | / | -13
CCOc1ccc(NC(=S)Nc2ccc3nsnc3c2)cc1 | 84* | /
COC(=O)C1=C[C@@H](C(=O)OC)[C@@H]2C3=C(C(=O)[C@@]2(C)NC(=O)c2ccccc2)[C@H](C)C(C(=O)OC)=C(C(=O)OC)[C@@H]3C1 | / | -3
CCc1cc2c(CN3CCN(C)CC3)cc(=O)oc2cc1O | -46 | -2
COC(=O)c1cccc(C23CC4(C2)[C@H](CN(Cc2cccnc2)[C@@H]4c2ccccc2)C3c2ccc(C(F)(F)F)cc2)c1 (some centres undefined) | / | 3
CCCCN1CCCC1CNC(=O)c1cc(C#N)c2ccccc2c1OC (centres undefined) | / | -10
O=S(=O)(c1ccc2ccccc2c1)N1CCC(c2nc(-c3ccncc3)no2)CC1 | 50* | 8
COc1ccc(/C=N/OCC(=O)NCc2cccs2)c(OC)c1 | -45 | /
COC(=O)c1ccc(C(=O)OC)c(NC(=O)CN(C)Cc2ccccc2)c1 | -28 | /
N#Cc1c(N2CCCCC2)nc(N)c2c(N)nc3c(c12)CC(c1ccccc1)O3 (centres undefined) | 19 | -13
CCc1cc2c(=O)c(-c3nc4ccccc4n3C)c(C)oc2c(CN(CC)CC)c1O | -23 | 13
CCCC(CCC)=NNC(=O)CN(Cc1ccccc1)S(=O)(=O)c1ccccc1 | -45 | /
O=[N+]([O-])c1ccc(-c2csc3[n+]2CCS3)cc1 | 51* | -4
O=S(=O)(NNc1ccc(Cl)nn1)c1ccc(F)cc1 | -23 | /
